Hits are enriched below; roughly 10% of the tested compounds scored in any of these assays.
VDR inh: inhibitors of human vitamin D receptor | P11473 | VDR-SRC2-3 peptide fluorescence polarization, 2 h | Potency, µM, for inactives: max response, negative = inhibition, actives largely listed as inhibitors | 400,000 compounds, 0.93% hits | AID 504847; note: potency is the fitted concentration of half-maximal effect
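VDR–SRC2-3 interaction, FP format. Cmpds 23 nl via pintool, brief spin, 2 h ambient incubation.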
CCT chaperon mod: modulators of cytosolic chaperonin (CCT/TRiC) activity; purified chaperonin ATPase assay, HTRF ADP detection, 30 min; activity change, % (no concentration beside the values), hits read low; 360,000 compounds, 0.3% hits; AID 651819; in the data active = activity change below about -30%
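ATPase activity: ADP formed was measured by HTRF Transcreener (665/615 nm ratio) after 30 min at 37 deg C with 10 uM ATP. Compounds screened at one 76 uM concentration against 40 or 20 nM TRiC in Tris pH 7.4/KCl/MgCl2/DTT buffer.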
G9a inh: G9a (human) methyltransferase inhibition | G9a H3K9 monomethylation, AlphaScreen, 2 h | Potency, µM (doses to about 102 µM), for the others: top-dose activity, negative = inhibition, usual class: inhibitors | Q96KQ7 | 350,000 compounds, 8.8% hits; note: potency is the fitted concentration of half-maximal effect; nearly all actives have a fitted effect of over 75% in size
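Signal arises when biotinylated H3K9 peptide, once monomethylated, bridges streptavidin donor and antibody-captured acceptor beads. Enzyme at 20 nM was preincubated 15 min with test compounds; peptide 500 nM and SAM 20 uM then reacted for 2 h.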
Sfp inh: inhibitors of Bacillus subtilis Sfp phosphopantetheinyl transferase; Q9F4F7; 310,000 compounds, 3.5% hits; Biochemical Sfp PPTase activity, qHTS; Potency, µM, for inactives: largest response in the series, negative = inhibition, most hits filed as inhibitors;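 note: the enzyme is Sfp with the accession as filed and its product quenches rhodamine fluorescence; potency is the fitted concentration of half-maximal effect; 0% = enzyme reaction without inhibitor and -100% = no enzyme wells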
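With Hepes-Na pH 7.6 buffer containing 10 mM MgCl2, Sfp (15 nM) modified BHQ-2-YbbR (12.5 uM) using rhodamine-CoA (5 uM). Two reads 30 minutes apart at 525/598 nm yielded each well's rate.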
MmCpn inh: M. maripaludis TRiC chaperonin inhibition; purified Mm-Cpn ATPase, ADP Transcreener TR-FRET; Potency, µM (titrated, usually from 76.9 µM), without a hit: top-dose activity, negative = inhibition, most hits filed as inhibitors; 330,000 compounds, 0.031% hits; note: potency is the fitted concentration of half-maximal effect; nearly all actives have a fitted effect of over 80% in size
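Compound-treated chaperonin, 25 nM final, turns over 10 uM ATP at 37°C for 30 min following a 10 min preincubation; ADP generated competes with ADP-d2 for Eu-cryptate antibody, lowering FRET.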
PLK1 PBD inh: inhibitors of human PLK1 polo-box domain binding | P53350 | Plk1 PBD binding of FITC phosphopeptide, fluorescence polarization | Potency, µM, without a hit: max response, negative = inhibition, actives largely listed as inhibitors | 360,000 compounds, 2.8% hits | AID 720504; note: potency is the fitted concentration of half-maximal effect; series mostly up to about 57 µM; nearly all actives have a fitted effect of over 65% in size
Target sequence (P53350 whole entry, looked up, the tested form may be a part): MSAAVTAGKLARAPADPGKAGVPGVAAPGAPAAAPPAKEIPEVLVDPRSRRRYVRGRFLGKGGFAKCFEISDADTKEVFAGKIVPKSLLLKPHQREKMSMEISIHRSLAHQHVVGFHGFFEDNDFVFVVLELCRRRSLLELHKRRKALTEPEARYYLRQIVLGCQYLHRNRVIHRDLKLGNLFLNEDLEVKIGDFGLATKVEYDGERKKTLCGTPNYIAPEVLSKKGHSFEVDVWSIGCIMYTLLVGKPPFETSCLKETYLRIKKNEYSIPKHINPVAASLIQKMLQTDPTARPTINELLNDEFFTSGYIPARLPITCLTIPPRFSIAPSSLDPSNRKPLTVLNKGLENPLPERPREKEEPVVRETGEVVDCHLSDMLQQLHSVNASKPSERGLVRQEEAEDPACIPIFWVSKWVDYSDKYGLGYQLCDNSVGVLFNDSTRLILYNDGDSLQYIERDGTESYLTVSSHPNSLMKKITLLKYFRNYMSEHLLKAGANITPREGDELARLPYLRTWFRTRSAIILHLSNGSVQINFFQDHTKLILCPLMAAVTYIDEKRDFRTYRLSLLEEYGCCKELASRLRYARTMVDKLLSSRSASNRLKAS
* = called active by the depositor; u = inconclusive; x = no result given; [ ] = remark or other dose. Unless noted, calls come from the whole dose curve; as a rule, active = well fitted curve in the direction sought with a large enough effect; inconclusive = small, poorly fitted or top-dose-only effect, or another doubt; inactive = no such curve, though single readings can be large; an effect the other way counts as inactive or inconclusive. Unless noted, % is set by controls: 0 for no effect and ±100 for the full control effect.

SMILES	VDR inh	CCT chaperon mod	G9a inh	Sfp inh	MmCpn inh	PLK1 PBD inh
COC(=O)C1=C[C@@H](C(=O)OC)C2C3=C(C(=O)[C@]2(C)NC(=O)c2ccccc2)[C@H](C)[C@@H]2C(=O)N(C)C(=O)[C@@H]2[C@@H]3C1 (some centres not stated)	-6%	x	x	1%	x	x
S=C(Nc1ccc2nccnc2c1)N1CCOCC1	-16%	-3	45µM*	35µM*	1%	-11%
CC(C)CNC(=O)c1ccc(C2SCC(=O)N2Cc2ccccc2)cc1 (configuration not stated)	79µM*	-8	x	13%	-1%	24µM*
C/C(=N\Nc1cccc(C(F)(F)F)c1)c1ccc(O)cc1	-10%	-1	8.9µM*	-5%	-2%	-14%
O=c1[nH]c2cc3c(cc2cc1CN(Cc1cccnc1)Cc1nnnn1Cc1ccco1)OCCO3	-4%	-5	u	16µM*	0%	-21%
CN(C(=O)c1cc2c(s1)-c1ccc(Cl)cc1SC2)c1cccc(C(F)(F)F)c1	11%	x	0%[59 µM]	x	x	x
Cc1ccc2c(c1)N(C(=O)N1CCC(C(=O)NCCC3=CCCCC3)CC1)CC(C)O2 (configuration not stated)	18%	x	-9%[59 µM]	x	x	x
Cc1ccc(S(=O)(=O)c2nc(-c3ccc(F)cc3)oc2SCC(=O)NC2CCCCC2)cc1	1%	x	-9%[59 µM]	x	x	x
O=C(Nc1cccc(S(=O)(=O)N2CCCC2)c1)c1ccco1	-7%	-2	x	x	-2%	-15%
N#CCCSCc1ccc2oc(C(=O)O)cc2c1	-7%	-1	u	7%	-1%	-10%
O=C(CCC1CCCC1)N1CCC(N2CCN(c3ccccc3)CC2)CC1	-2%	-2	u	-23%	0%	0%
CCCN(C(=O)Cn1nc(Cc2ccncc2)c2ccccc2c1=O)c1ccccc1C	-5%	x	-2%[59 µM]	x	x	x
COc1ccc(OC)c(CNC(=O)c2ccc(N3Cc4ccccc4Oc4ncccc43)s2)c1	12%	x	-5%[59 µM]	x	x	x
CCOc1cc(CNc2ccc3c(c2)OCCO3)cc(Br)c1OCC(N)=O	-4%	-8	13µM*	1%	-4%	-7%
COc1ccc(C2=CC(c3ccc(F)cc3)n3ncc(C(=O)Nc4ccc(C)cc4)c3N2)cc1 (configuration not stated)	8%	x	-41%[59 µM]	x	x	x
COc1cccc(N=Nc2c(=O)[nH]n3c(=O)c4c([nH]c23)CCC4)c1	-13%	-1	u	-27%	-2%	30µM*
CCc1cccc(CC)c1NC(=O)CNCc1cccs1	0%	1	35µM*	-4%	-1%	-5%
CC(=O)N1CCOc2cc(S(=O)(=O)Nc3c(C)cccc3C(C)C)c(Cl)cc21	3%	x	u	x	-3%	x
O=C(O)/C(=C\c1ccccc1OC(F)F)c1ccc(-c2ccccc2)cc1	-9%	0	7%	9%	-1%	u
Cc1c(C)n(C)c2ccc(C(=O)NCCCN3CCCC3)cc12	-9%	-1	50µM*	-1%	-1%	-1%
O=C1c2cccnc2C(Nc2ccc(Br)cc2Br)N1Cc1cccs1 (configuration not stated)	x	x	-24%	16%	0%	x
CCOC(=O)C(=Cc1ccccc1)C(=O)OCC	10µM*	x	x	-21%	x	x
COc1ccc(OCC(=O)NNC(=O)C(=O)N2CCCC2)cc1	-27%	-6	20µM*	-9%	1%	0%
O=C(COC(=O)CCC(=O)c1ccc(Cl)cc1)NCc1ccco1	-5%	0	50µM*	14µM*	0%	-16%
CCCN1/C(=C2/SC(=S)N(CC)C2=O)C=Cc2ccccc21	16%	-4	u	u	1%	-9%
O=C(Nc1ccc(S(=O)(=O)Nc2ncccn2)cc1)c1ccc2ncsc2c1	-9%	0	45µM*	u	-10%	-24%
Cc1ccccc1CN1C(=O)c2ccccc2S(=O)c2ccc(C(=O)NCc3ccco3)cc21 (configuration not stated)	-8%	x	-10%[59 µM]	x	x	x
CCOC(=O)c1cc(C#N)c(SCC(=O)O)[nH]c1=O	-15%	-5	u	50µM*	-5%	-12%
Cc1c(C(=O)NCCSCc2ccco2)cccc1[N+](=O)[O-]	8%	1	8%[59 µM]	8%	1%	-4%

Screening data from PubChem BioAssay.
